Active and inactive are the calls of the source. The calls were made as follows: active = hit-call score of the fitted dose curve at least 0.9, where 1 is the maximum; inactive = score below 0.9.
Legend:
[1] = IUF_NPC1b_proliferation_BrdU_72hr: Leibniz Research Institute for Environmental Medicine (IUF) 72-hour Neural Progenitor Cell Bromodeoxyuridine (BrdU) Proliferation Assay (NPC1b) (AID 2284207)
Outline: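 Luminescent BrdU ELISA measured DNA synthesis during the last 16 h of a 72 h exposure of primary human neural progenitor spheres grown with EGF and FGF. Signal was fitted relative to DMSO controls.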

[2] = IUF_NPC1a_proliferation_area_72hr: Leibniz Research Institute for Environmental Medicine (IUF) 72-hour Neural Progenitor Cell Proliferation Area Assay (NPC1a) (AID 2284208)
Outline: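 Spheres of 0.3 mm are plated singly in growth-factor medium and exposed from day 0. After three days at 37C and 5% CO2, sphere area is measured by phase contrast imaging, with activity referenced to DMSO.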

[3] = IUF_NPC1_viability_72hr: Viability Assessment at 72 hours in the Leibniz Research Institute for Environmental Medicine (IUF) Neural Progenitor Cell Proliferation Assay (NPC1) (AID 2284209)
Outline: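 Viability was measured by resazurin-to-resorufin fluorescence (alamar blue) after 72 h of continuous exposure without compound renewal. Each well held one hNPC sphere (gestational week 16-19 fetal cortex, 0.25-0.35 mm) cultured in EGF/FGF proliferation medium at 37C and pH 7.2-7.6.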

COP(=O)(OC)O/C(=C\Cl)c1cc(Cl)c(Cl)cc1Cl
AC50 [1]: 51.5 µM (active) | AC50 [2]: 41.6 µM (active) | AC50 [3]: 34.3 µM (active)

CCOP(=S)(OCC)Oc1nc(Cl)c(Cl)cc1Cl
outcome [1]: inactive | outcome [2]: inactive | outcome [3]: inactive

Reference: PubChem BioAssay (EPA / NIEHS)
